The text below walks through data of article PMC7862700, “An all-to-all approach to the identification of sequence-specific readers for epigenetic DNA modifications on cytosine”.

Holding throughout (assay): DAPPL (digital affinity profiling via proximity ligation, sequencing); 10 mM Tris-HCl pH 7.5, 50 mM NaCl, 1 mM DTT, 4% glycerol, room temperature, 30 min; GST-TFs on glutathione beads, 16-mer random dsDNA library, 0.1% formaldehyde crosslink after washing; high values mean tight binding
One experiment deals with T1, FLI1 (Homo sapiens, UniProt Q01543 1-452).
T1 sequence: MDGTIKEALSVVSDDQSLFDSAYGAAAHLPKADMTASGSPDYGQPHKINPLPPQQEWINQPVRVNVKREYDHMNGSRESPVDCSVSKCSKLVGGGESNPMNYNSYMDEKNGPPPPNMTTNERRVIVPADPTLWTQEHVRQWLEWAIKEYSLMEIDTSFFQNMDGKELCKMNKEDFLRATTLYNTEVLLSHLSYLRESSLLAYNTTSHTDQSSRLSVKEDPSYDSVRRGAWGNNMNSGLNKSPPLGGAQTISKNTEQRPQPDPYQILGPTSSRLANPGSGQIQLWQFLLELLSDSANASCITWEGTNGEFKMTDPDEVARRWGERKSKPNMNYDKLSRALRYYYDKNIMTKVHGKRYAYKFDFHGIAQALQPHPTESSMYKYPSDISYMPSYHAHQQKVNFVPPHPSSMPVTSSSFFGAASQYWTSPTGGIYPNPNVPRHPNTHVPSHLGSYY
Particulars: protein: recombinant; tags: N-terminal GST; dsDNA, one strand shown. Put shortly: (§1)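 Binding signal is given per hexamer as its read frequency for a factor divided by its frequency in the tag-only sample. GST-fused human transcription factors were expressed in yeast, captured on glutathione beads, barcoded with DNA and pooled with that sample, then incubated with 200 nmole of a 16-mer random double-stranded DNA library in Tris/NaCl/DTT/glycerol buffer for 30 min at room temperature. The pools were then washed, crosslinked, proximity-ligated, amplified by PCR and sequenced on an Illumina NextSeq500.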

Another experiment concerns the target T2, ELK1 (Homo sapiens, UniProt P19419 1-428).
T2 sequence: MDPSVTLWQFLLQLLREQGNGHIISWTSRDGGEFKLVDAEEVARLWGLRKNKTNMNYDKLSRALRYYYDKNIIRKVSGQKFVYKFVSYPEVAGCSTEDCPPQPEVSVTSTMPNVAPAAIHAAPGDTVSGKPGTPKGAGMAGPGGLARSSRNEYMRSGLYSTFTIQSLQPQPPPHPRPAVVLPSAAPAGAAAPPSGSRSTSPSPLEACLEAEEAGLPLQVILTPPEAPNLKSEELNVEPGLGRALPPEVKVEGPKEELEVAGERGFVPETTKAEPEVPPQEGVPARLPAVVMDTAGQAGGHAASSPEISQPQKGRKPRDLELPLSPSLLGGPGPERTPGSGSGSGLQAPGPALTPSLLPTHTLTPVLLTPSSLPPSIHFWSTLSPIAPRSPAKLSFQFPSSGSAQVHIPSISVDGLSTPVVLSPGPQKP
The following applies: protein: recombinant; tags: N-terminal GST; dsDNA, one strand shown. In short, it runs like this:
as §1

The next experiment concerns the target T3, GABPA (Homo sapiens, UniProt Q06546 1-454).
T3 sequence: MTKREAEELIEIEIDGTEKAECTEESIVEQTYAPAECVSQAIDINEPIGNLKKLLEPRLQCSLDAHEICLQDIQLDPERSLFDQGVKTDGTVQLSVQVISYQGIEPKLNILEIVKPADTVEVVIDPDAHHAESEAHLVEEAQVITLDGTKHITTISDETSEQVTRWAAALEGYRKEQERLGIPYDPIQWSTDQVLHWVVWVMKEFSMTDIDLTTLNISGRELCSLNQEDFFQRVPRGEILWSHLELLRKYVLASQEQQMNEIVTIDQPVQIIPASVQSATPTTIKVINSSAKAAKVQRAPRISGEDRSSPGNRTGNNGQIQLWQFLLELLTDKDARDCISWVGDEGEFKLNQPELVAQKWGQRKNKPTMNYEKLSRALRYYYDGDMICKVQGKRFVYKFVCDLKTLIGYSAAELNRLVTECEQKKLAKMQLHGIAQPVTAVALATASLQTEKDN
The following applies: protein: recombinant; tags: N-terminal GST; dsDNA, one strand shown. In short, it runs like this:
as §1

The target in the next experiment is T4, ERG (Homo sapiens, UniProt P11308 1-479).
T4 sequence: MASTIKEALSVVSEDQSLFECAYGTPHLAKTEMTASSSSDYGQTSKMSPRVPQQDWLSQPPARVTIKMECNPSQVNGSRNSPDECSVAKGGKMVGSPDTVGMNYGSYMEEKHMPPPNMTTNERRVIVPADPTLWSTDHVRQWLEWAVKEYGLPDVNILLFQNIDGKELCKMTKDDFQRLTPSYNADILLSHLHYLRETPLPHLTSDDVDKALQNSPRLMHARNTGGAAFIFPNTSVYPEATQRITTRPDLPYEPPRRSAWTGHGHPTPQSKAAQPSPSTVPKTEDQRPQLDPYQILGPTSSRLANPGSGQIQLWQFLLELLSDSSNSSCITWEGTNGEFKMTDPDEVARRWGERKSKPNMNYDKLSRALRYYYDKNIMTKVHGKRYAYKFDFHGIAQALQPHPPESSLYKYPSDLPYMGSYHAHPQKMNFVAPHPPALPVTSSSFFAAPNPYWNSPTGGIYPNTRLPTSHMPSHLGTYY
Particulars: protein: recombinant; tags: N-terminal GST; dsDNA, one strand shown. In short, it runs like this:
as §1

The target of a further experiment is ELF1 (Homo sapiens, UniProt P32519 1-619). The following applies: protein: recombinant; tags: N-terminal GST; dsDNA, one strand shown. Put shortly:
as §1

The next experiment concerns the target SPI1 (Homo sapiens, UniProt P17947 1-270). Particulars: protein: recombinant; tags: N-terminal GST; dsDNA, one strand shown. In short, it runs like this:
as §1

Another experiment addresses SPIB (Homo sapiens, UniProt Q01892 1-262). Particulars: protein: recombinant; tags: N-terminal GST; dsDNA, one strand shown. Put shortly: as §1
The next experiment has as its target T5, ELK3 (Homo sapiens, UniProt P41970 1-407).
T5 sequence: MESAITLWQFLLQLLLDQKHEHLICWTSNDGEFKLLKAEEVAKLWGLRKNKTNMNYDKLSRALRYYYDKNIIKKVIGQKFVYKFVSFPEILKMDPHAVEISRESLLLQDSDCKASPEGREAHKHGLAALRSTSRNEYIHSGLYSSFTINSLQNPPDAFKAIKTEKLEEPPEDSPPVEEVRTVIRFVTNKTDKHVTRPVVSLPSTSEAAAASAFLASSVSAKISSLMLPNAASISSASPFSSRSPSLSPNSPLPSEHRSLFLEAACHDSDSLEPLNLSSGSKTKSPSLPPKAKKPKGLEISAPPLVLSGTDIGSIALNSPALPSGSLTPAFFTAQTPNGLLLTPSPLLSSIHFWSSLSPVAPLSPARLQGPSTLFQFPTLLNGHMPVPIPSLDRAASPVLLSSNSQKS
The following applies: protein: recombinant; tags: N-terminal GST; dsDNA, one strand shown. Put shortly: as §1

The target in the next experiment is ETV5 (Homo sapiens, UniProt P41161 1-510). The following applies: protein: recombinant; tags: N-terminal GST; dsDNA, one strand shown. Put shortly: as §1
In a further experiment the target is HSF1 (Homo sapiens, UniProt Q00613 1-529). The following applies: protein: recombinant; tags: N-terminal GST; chain copies: 3; dsDNA, one strand shown. Put shortly:
as §1

The target of another experiment is T6, SPIC (Homo sapiens, UniProt Q8N5J4 1-248).
T6 sequence: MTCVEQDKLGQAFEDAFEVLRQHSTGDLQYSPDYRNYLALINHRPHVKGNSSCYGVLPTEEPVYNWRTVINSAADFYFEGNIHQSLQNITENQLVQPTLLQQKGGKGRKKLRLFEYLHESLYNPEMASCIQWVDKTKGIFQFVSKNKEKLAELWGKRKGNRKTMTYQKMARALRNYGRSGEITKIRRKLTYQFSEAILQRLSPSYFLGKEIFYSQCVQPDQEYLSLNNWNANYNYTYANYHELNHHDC
Particulars: protein: recombinant; tags: N-terminal GST; dsDNA, one strand shown. In short, it runs like this:
as §1

In another experiment the target is ELF4 (Homo sapiens, UniProt Q99607 1-663). The following applies: protein: recombinant; tags: N-terminal GST; dsDNA, one strand shown. In short, it runs like this:
as §1

For another experiment, the target named is T7, ELK4 (Homo sapiens, UniProt P28324-2 1-405).
T7 sequence: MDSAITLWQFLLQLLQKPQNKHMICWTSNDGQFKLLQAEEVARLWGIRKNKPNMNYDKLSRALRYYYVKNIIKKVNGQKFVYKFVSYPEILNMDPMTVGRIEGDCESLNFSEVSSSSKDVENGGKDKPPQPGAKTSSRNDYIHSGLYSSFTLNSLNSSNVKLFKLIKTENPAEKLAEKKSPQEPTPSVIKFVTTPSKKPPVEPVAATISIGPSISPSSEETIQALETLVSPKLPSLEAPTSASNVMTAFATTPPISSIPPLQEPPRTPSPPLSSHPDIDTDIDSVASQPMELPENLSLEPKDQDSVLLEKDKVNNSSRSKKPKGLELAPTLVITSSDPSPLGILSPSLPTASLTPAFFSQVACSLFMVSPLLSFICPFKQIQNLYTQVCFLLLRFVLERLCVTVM
The following applies: protein: recombinant; tags: N-terminal GST; dsDNA, one strand shown. Put shortly: as §1

For a further experiment, the target named is T8, ETV2 (Homo sapiens, UniProt O00321 1-342).
T8 sequence: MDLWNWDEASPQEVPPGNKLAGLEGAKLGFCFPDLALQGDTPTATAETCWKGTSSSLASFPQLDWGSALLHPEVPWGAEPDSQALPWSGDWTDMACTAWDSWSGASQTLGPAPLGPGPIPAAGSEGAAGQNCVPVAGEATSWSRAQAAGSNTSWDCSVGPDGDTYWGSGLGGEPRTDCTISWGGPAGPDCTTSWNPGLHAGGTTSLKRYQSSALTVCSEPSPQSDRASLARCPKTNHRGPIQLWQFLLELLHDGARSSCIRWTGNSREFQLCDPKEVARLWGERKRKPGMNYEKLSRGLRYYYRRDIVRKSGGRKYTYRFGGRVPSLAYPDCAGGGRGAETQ
Particulars: protein: recombinant; tags: N-terminal GST; dsDNA, one strand shown. Put shortly:
as §1

Another experiment addresses T9, ELF3 (Homo sapiens, UniProt P78545 1-371).
T9 sequence: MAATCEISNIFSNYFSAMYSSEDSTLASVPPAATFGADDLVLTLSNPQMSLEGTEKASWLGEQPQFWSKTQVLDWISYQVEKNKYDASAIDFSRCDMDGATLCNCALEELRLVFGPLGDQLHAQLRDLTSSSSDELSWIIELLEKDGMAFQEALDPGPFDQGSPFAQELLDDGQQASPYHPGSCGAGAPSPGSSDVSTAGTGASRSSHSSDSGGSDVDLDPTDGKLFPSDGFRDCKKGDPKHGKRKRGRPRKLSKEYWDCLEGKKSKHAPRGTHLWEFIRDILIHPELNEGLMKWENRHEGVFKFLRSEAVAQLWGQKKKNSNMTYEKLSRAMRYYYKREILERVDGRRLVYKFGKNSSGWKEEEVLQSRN
The following applies: protein: recombinant; tags: N-terminal GST; dsDNA, one strand shown. In short, it runs like this: as §1

In the next experiment the target is CRX (Homo sapiens, UniProt O43186 1-299). Particulars: protein: recombinant; tags: N-terminal GST; dsDNA, one strand shown. Put shortly:
as §1

A further experiment concerns the target ETV1 (Homo sapiens, UniProt P50549 1-477). The following applies: protein: recombinant; tags: N-terminal GST; dsDNA, one strand shown. Put shortly: as §1

SPIB, sequence (Q01892 whole entry): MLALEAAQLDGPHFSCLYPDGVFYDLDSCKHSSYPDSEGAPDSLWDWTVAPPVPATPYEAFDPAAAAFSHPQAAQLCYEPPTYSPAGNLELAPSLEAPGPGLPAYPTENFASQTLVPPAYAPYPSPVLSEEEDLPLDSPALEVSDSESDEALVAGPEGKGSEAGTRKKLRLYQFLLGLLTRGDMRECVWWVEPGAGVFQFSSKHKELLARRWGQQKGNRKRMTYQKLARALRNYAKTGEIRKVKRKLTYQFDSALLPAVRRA
CRX, sequence (O43186 whole entry): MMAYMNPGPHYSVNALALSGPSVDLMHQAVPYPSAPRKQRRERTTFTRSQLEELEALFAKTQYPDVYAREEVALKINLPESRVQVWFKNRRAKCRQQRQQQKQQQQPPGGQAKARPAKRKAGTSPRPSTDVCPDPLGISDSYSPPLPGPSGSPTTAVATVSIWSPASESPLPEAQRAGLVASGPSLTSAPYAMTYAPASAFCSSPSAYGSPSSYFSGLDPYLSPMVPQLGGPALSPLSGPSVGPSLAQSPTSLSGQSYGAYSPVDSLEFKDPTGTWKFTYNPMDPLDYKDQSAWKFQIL
ETV5, sequence (P41161 whole entry): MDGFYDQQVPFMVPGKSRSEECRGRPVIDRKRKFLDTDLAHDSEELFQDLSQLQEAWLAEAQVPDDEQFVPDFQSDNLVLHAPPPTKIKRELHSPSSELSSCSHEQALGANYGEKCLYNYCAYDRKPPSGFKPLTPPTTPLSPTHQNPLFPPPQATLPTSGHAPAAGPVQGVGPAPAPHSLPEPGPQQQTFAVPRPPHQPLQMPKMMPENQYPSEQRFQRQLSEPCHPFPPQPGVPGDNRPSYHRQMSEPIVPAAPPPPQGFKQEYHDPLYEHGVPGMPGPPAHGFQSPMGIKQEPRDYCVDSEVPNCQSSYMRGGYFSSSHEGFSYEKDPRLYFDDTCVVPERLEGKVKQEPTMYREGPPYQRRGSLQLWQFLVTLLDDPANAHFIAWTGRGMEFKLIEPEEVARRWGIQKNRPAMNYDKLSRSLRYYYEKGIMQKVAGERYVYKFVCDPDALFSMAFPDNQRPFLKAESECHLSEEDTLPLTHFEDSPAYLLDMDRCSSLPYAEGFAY
ELF4, sequence (Q99607 whole entry): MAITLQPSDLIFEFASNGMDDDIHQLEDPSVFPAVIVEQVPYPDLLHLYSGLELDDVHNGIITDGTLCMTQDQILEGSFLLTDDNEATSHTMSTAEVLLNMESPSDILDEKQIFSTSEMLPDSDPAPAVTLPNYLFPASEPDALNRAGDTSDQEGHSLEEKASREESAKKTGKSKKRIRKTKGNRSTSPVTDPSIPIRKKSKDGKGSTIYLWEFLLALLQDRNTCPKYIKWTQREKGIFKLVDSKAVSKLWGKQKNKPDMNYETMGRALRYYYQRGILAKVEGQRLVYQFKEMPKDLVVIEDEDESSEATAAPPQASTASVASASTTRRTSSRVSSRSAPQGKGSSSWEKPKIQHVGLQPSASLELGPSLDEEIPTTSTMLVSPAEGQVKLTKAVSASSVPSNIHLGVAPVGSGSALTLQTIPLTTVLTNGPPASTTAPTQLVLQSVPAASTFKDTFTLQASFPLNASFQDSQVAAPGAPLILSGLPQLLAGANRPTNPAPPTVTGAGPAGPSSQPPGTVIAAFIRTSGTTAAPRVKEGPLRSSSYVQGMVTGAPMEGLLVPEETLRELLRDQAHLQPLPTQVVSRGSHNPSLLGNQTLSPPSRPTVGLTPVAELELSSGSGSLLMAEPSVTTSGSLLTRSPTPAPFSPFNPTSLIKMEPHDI
ELF1, sequence (P32519 whole entry): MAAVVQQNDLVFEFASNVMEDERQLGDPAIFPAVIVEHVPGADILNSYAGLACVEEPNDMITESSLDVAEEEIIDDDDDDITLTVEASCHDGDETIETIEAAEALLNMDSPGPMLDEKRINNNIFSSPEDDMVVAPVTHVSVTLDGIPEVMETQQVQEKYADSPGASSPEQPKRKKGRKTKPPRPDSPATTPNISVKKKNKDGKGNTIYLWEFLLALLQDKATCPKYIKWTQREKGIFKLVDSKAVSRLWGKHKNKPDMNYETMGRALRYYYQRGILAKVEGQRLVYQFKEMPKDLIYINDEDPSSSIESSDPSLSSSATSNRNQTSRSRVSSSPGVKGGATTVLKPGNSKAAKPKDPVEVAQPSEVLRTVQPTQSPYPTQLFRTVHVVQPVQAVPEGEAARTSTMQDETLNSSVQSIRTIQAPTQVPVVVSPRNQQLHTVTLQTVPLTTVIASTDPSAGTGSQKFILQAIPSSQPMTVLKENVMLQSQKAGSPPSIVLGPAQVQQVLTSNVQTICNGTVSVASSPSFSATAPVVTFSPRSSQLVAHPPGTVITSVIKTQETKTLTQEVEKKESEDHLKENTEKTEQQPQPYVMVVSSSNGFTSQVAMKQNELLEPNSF
HSF1, sequence (Q00613 whole entry): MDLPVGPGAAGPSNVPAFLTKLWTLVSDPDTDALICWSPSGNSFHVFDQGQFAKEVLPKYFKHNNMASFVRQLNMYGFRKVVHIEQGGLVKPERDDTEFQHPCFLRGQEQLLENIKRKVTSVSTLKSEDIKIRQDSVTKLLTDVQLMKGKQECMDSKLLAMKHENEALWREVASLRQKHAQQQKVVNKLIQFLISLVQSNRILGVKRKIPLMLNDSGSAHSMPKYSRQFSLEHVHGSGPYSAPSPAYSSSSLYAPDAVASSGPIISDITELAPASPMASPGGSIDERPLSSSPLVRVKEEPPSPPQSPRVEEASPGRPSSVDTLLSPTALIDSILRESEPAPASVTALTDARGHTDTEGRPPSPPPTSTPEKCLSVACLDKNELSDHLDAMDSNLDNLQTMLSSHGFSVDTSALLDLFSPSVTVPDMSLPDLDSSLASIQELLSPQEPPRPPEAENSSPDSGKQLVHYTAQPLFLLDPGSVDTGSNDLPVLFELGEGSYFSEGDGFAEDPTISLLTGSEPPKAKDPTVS
ETV1, sequence (P50549 whole entry): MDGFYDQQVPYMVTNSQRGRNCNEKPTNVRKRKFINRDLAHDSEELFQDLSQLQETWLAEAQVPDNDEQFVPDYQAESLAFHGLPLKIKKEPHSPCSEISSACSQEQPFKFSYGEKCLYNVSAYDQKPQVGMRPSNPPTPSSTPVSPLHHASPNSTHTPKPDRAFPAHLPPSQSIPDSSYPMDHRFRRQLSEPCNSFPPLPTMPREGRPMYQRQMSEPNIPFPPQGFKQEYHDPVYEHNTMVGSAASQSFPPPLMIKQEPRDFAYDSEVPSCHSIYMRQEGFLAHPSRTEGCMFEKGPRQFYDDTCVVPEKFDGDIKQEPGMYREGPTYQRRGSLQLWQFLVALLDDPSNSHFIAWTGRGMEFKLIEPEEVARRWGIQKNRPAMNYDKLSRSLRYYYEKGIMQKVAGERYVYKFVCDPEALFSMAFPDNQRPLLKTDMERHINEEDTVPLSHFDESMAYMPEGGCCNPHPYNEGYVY

Regarding TGTGGA, the binding signal was 1.08 fold enrichment (6-mer frequency, TF over GST control) with FLI1; 1.01 fold enrichment (6-mer frequency, TF over GST control) in the experiment with ELK1; 1.06 fold enrichment (6-mer frequency, TF over GST control) with GABPA; 1.16 fold enrichment (6-mer frequency, TF over GST control) with ERG; 1.11 fold enrichment (6-mer frequency, TF over GST control) with ELF1; 1.09 fold enrichment (6-mer frequency, TF over GST control) with SPI1. For the same sequence, the binding signal was 1.1 fold enrichment (6-mer frequency, TF over GST control) in the experiment with SPIB; 1.04 fold enrichment (6-mer frequency, TF over GST control) with ELK3; 1.04 fold enrichment (6-mer frequency, TF over GST control) with ETV5; 1.13 fold enrichment (6-mer frequency, TF over GST control) with HSF1; 1.11 fold enrichment (6-mer frequency, TF over GST control) with SPIC; 1.06 fold enrichment (6-mer frequency, TF over GST control) with ELF4. The binding signal was 1.15 fold enrichment (6-mer frequency, TF over GST control) with ELK4; 1.13 fold enrichment (6-mer frequency, TF over GST control) in the experiment with ETV2; 1 fold enrichment (6-mer frequency, TF over GST control) in the experiment with ELF3; 1.06 fold enrichment (6-mer frequency, TF over GST control) with CRX; 1.03 fold enrichment (6-mer frequency, TF over GST control) with ETV1.
